In the supplement of paper PMC6555819:

Tests used:
Test in all cases: PBM binding z-score (relative to random genomic background probes); higher = stronger binding; sequences stand for … in GC…GCGATTGACAGCGTAGAATGAAGG
[1] = test system: RARb homodimer (NR concentration 270 nM)
Outline: (§1)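 Ligand-free nuclear receptor dimers were applied to custom Agilent 4×180K protein-binding microarrays whose double-stranded probes carried direct-repeat seeds, single-nucleotide variants, half-site ablations and random human genomic background sequences in 34-nt variable regions. Incubation lasted 1 h. Binding z-scores were computed against the random background probes from regression-normalized fluorescence.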

[2] = test system: RARg:RXRa (NR concentration 270 nM, RXRa partner concentration 90 nM)
Outline: as §1

[3] = test system: RARg homodimer (NR concentration 270 nM)
Outline: as §1

[4] = test system: RXRa DBDmut IVT, anti-RXR (DBD mutation: RXRa K156A/R161A, NR concentration 90 nM)
Outline: as §1

[5] = test system: RXRa homodimer (NR concentration 180 nM)
Outline: as §1

[6] = test system: THRa:RXRa (NR concentration 90 nM, RXRa partner concentration 90 nM)
Outline: as §1

[7] = test system: THRa homodimer (NR concentration 90 nM)
Outline: as §1

[8] = test system: VDR:RXRa (NR concentration 270 nM, RXRa partner concentration 90 nM)
Outline: as §1

[9] = test system: VDR homodimer (NR concentration 270 nM)
Outline: as §1

Sequence | PBM binding z-score [1] | PBM binding z-score [2] | PBM binding z-score [3] | PBM binding z-score [4] | PBM binding z-score [5] | PBM binding z-score [6] | PBM binding z-score [7] | PBM binding z-score [8] | PBM binding z-score [9]
CTCGCAAGGTCGGTTGAGGTGAGTATACGGATAA | 1.72 | 1.27 | 1.25 | 0.828 | 1.01 | 4.74 | 1.75 | 1.21 | 0.439
TCTTGTAGATCAAGCAGGTTAAGATAGCCTGAGT | 0.14 | 0.091 | 0.0595 | 0.547 | 0.359 | 0.324 | -0.172 | 0.573 | -0.247
ATCGAAAGGTCGAGGTGATTATAGAGAAAGGGAA | 2.72 | 4.24 | 4.23 | 0.927 | 4.29 | 2.54 | 0.338 | 2.43 | 0.821
ACAGACAGGTGAGTGAAGGTAACTTAGCTGGACG | -0.0414 | 0.357 | 0.463 | -0.514 | 0.233 | 1.46 | -0.186 | -0.357 | -0.226
AATACAGGGTCCCTAGGCCAGAGTAGGTACGAAT | -0.162 | 0.119 | 0.25 | -0.442 | 0.211 | 0.106 | -0.229 | -0.389 | 0.0969
GCTGGCAGGCCATTTGGGTCACTCAATGACGGGC | 1.88 | 0.91 | 1.54 | -0.405 | 0.855 | 1.86 | 0.617 | 1 | 0.646
TCTTGTAGATTAACAGGAGGTTAAGAAAGATCGA | 0.36 | 0.787 | 0.386 | 0.566 | 1.05 | 1.03 | -0.287 | 0.91 | 0.0136
ATCTCTAGGTAAGAATCAGTTCAGTGAAGAACGC | 0.542 | 0.529 | 0.6 | 0.634 | 0.2 | 0.888 | 0.68 |  | 1.52
GCCTGTAGATCAAGGTTAAGAAAGACTAAGCTAA | 0.243 | 0.329 | 0.0689 | 0.0892 | 0.822 | 1.14 | -0.419 | 0.142 | -0.568
CAAACTTGGTCACCGGAAGGTCAAAGTCCGCATG | 4.11 | 5.35 | 4.2 | 0.79 | 4.16 | 3.05 | 1.24 | 3.88 | 2.2
AGAATGAGGTTATACGTAGATCAGGGGAGAAAGT | 0.956 | 1.78 | 1.26 | 2.05 | 2.14 | 2.25 | 0.738 |  | 1.45
CCTGCTAGGTCAAGGTCAGCTAATCTACAGTATG | 5.07 | 5.45 | 7.01 | 2.36 | 4.54 | 3.97 | 2.88 | 3.4 | 1.23
GCGACTGGGGCATCAGCAGGTTACCAAAACTTAA | 1.16 | 0.879 | 0.0539 | -0.286 | 0.238 | 1.19 | 0.0193 | -0.298 | -0.326
TAGCCTAGGTCATTGGGCCATTATAGTACGCATC | 3.07 | 4.19 | 4.28 | 1.85 | 2.96 | 3.07 | 1.24 | 2.54 | 1.44
TCTAGTTGGTCACGGAGGTCATACACGACGGGTA | 4.18 | 4.45 | 4.21 | 1.16 | 4.65 | 3.5 | 2.17 | 5.88 | 3.53
TTACCAAGGTGAGCTCAGGTCGTTGATCCAACTC | 1.03 | 0.577 | 0.405 | -0.211 | 0.652 | 4.12 | 1.43 |  | 0.416
ACTTACGGGTCAACGAGGTTACAGCACGCGTATA | 3.89 | 6.06 | 5.3 | 2.37 | 6.55 | 4.46 | 1.51 | 7.79 | 3.71
CTCGAAAGGTCGTGCTCAGGTGAGTAGACCAAAC | 2.36 | 5.23 | 3.76 | 1.79 | 4.83 | 3.96 | 0.703 | 3.08 | 0.392
GCGACTGGGGCATCAGCAAGTTACCATAACTTAA | -0.0103 | 0.142 | 0.0409 | -0.018 | 0.208 | -0.53 | -0.605 | -0.37 | -0.296
GCTTGTAGCTCAAGGTTAAGAAAGACTAAGCTAA | -0.0742 | 0.0545 | -0.162 | -0.204 | 0.541 | 0.986 | -0.586 | -0.0239 | -0.603
GCTACTAGTTGAAAGGGCAACCGAATGATTCTCG | 2.01 | 1.33 | 1.35 | 0.375 | 1.33 | 0.651 | -0.134 | 0.234 | 0.214
CGTCCAACGTCAATGCTAGGTCAGTGAAAGCATT | 2.01 | 1.36 | 1.14 | 0.107 | 0.267 | 1.6 | 0.388 | 0.103 | -0.0849
ACTATTAGTTGAGTTAGGGCAACCGATACGACGC | 0.47 | 0.417 | 0.783 | 0.652 | 0.292 | 1.21 | 0.245 | 0.0394 | 0.368
GCTGCTAGGTCAACTGATGGTCAGCTGAAGCTCG | 3.56 | 5.1 | 5.51 | 1.55 | 2.82 | 3.12 | 1.05 | 1.61 | -0.0434
CGAACGAGGGCATGAGTTGATCGCAAATGCCGAT | 0.684 | 1.04 | 1.28 | 2.51 | 0.767 | 1.04 | -0.361 | 1.34 | 1.79
CGTCCAAGTTCAGAGAGGTCAGTGAATGCCGAGT | 4.58 | 4.46 | 5 | 4.24 | 3.48 | 3.14 | 1.43 | 6.86 | 7.06
CGAACTAGGTCATTGACAGGAGAGTGAATAGTAA | 2.29 | 3.65 | 4.2 | 2.21 | 2.23 | 2.48 | 0.629 |  | 0.844
ATCTCTAGGTAACAAGTTCAGTGAGAGAGAGGAC | 1.86 | 1.4 | 1.54 | 0.761 | 0.903 | 1.49 | 0.878 |  | 2.81

Sequence | PBM binding z-score [1] | PBM binding z-score [2] | PBM binding z-score [3] | PBM binding z-score [4] | PBM binding z-score [5] | PBM binding z-score [6] | PBM binding z-score [7] | PBM binding z-score [8] | PBM binding z-score [9]
AGAAAGAGGTTATACGTAGATCAGGGAAGAAAGT | 1.42 | 2.21 | 1.59 | 1.23 | 2.93 | 1.52 | 0.336 |  | 0.623
CCTACTGGGCCATTCATAGGTCATTGATCATATG | 2.77 | 2.41 | 1.78 | 0.112 | 1.56 | 1.6 | 0.0409 |  | 0.415
TTACCAAGGGGAGCTGAGGTCGTTGATCCAACTC | 0.704 | 0.0282 | -0.439 | 0.656 | 0.726 | 3.71 | 1.49 |  | 1.86
GCAACGAGGGCAAGTTGATAGCAGAGTTTGATGG | 1.66 | 1.61 | 1.77 | 2.2 | 0.98 | 1.36 | 0.152 |  | 1.66
CCTCCTGGGCCAAAAAGGTCATTGATGCCGATAA | 4.4 | 4.5 | 3.91 | 0.197 | 4.5 | 3.12 | 0.604 |  | 2.38
TCACGGAGGACACGAAAGGTCAGAGCTCGACATC | 4.82 | 4.96 | 5.55 | 1.1 | 4.31 | 3.55 | 1.26 |  | 1.17
TCTTGTAGATCAAGCAGGTTAAGAAAGCCTGAGT | 0.31 | 0.0826 | -0.299 | 0.319 | 0.444 | 0.331 | -0.339 |  | 0.113
CCTGCTAGGTCCATGGTCAGCTAAAGCAGCTCGC | 0.248 | -0.442 | -0.195 | 1.19 | -0.603 | -0.287 | -0.629 |  | 0.0229
TCTTGTAGATCAATAGAGCTTAAGAAAGTGCGCT | -1.12 | -0.405 | -0.425 | -0.034 | -0.343 | -0.676 | -1.11 |  | -0.773
ACAGACAGGTGACGAAGGTAACTCAGGCTATCAT | 0.451 | 0.549 | 0.697 | -0.564 | 0.578 | 1.03 | 0.0235 |  | -0.374
CGTCAAAGTTCAAGGTAACGGAACAGAAAGCAGC | 3.7 | 5.46 | 6.41 | 4.07 | 4.74 | 2.84 | 1.14 |  | 2.84
TGTCAAAGTTCAAAGGAAACGTAAGTATCCACAC | 3.37 | 5.07 | 5.18 | 3.95 | 4.12 | 1.62 | -0.452 |  | 3.4
TAGCCTAGGTCCGATCGGGCCAGTATACGCTATA | -0.854 | -0.722 | -0.738 | -0.969 | -0.677 | 0.334 | -0.898 |  | -0.952
TAGCCTAGGTCATTCCGGGGCCAGTATAGAAAGC | 3.12 | 5.28 | 4.24 | 1.28 | 2.66 | 3.63 | 0.929 |  | 1.46
CTCGAAAAGTCGTGCTCAGGTGAGTATACCAAAC | 0.216 | 0.157 | -0.0265 | 0.322 | 0.0508 | 1.75 | 0.807 |  | -0.43
CAAACTAGGTCAAGATGTCAAAGTCCGCTTCCCG | 3.53 | 4.72 | 5.27 | 1.76 | 3.43 | 2.86 | 1.04 |  | 0.881
CGTCCAAGGTCAAGGACAGTGAAAGAGACTCGAA | 3.94 | 6.19 | 6.78 | 3.26 | 5.3 | 3.74 | 2.83 |  | 2.03
TCGCGTAGGTTAGGGGCATTCAGAATGGCGTCGA | 0.811 | 0.412 | 0.26 | 0.518 | 0.821 | 0.842 | 0.102 |  | 0.649
ATCGAAAGATCGACGAGGTGAGTATACACCGTTT | -0.514 | 0.223 | 0.471 | -0.641 | 0.512 | 1.14 | 0.311 |  | -0.18
GATACAGGGTCAGCTAGAGGCCCGAGTATGGAAA | 2.47 | 4.74 | 3.86 | 1.21 | 4.25 | 2.49 | 0.0608 |  | 0.402
CCGACTGCGGCATAAGGTTACCATAAGCCAGCCC | 0.92 | 0.306 | 0.391 | 0.104 | 0.766 | 2.11 | 1.49 |  | -0.279
TCATATAGGTAATACAGGTGAAGGTCGGCATCTA | 2 | 1.13 | 0.974 | 1.69 | 1.46 | 1.31 | 0.829 |  | 0.817
GCTTACGGGTCTAAGGTTATAGCATGAATAGAAT | 0.97 | 0.869 | 0.598 | 1.27 | 1.46 | 2.16 | 1.21 |  | 1.04
CGAACTAGGTGATCCAGGACAGTGAATACATTGA | 0.12 | 0.151 | 0.467 | 0.07 | 0.363 | 1.38 | 0.934 |  | 0.0681
CCTGCTAGGTCATGGTCAGTTAATCTACAGTATG | 3.11 | 4.04 | 5.07 | 2.12 | 3.12 | 3.23 | 1.57 |  | 0.435
GCGACTGGGGCATCAGTAGGTTACCATAACTTAA | 0.91 | 0.793 | 0.519 | 0.0645 | 0.498 | 0.632 | -0.249 |  | -0.583
TAGCCTAGGTCAGATGGGGCCAGTATACGCTATA | 2.71 | 2.98 | 3.65 | -0.279 | 1.62 | 4.6 | 0.386 |  | 0.0236
